This is an account of results in PubChem BioAssay (NCI).

Holding throughout (test): NCI-60 one-dose screen, 48 h (100 = growth as untreated, 0 = no growth, -100 = all killed)
Common to all, as to details: 10 µM unless noted

Experiment [1] relates to K-562 leukemia.
Experiment [2] has as its system MALME-3M melanoma.
Experiment [3] deals with MDA-MB-231 breast.
Experiment [4] concerns RXF 393 renal.
The subject of experiment [5] is SF-268 CNS.
For experiment [6], the system named is SF-295 CNS.
For experiment [7], the system named is SF-539 CNS.
Experiment [8] has as its system UACC-257 melanoma.
The subject of experiment [9] is M14 melanoma.
For experiment [10], the system named is HCT-15 colon.
Experiment [11] relates to HT29 colon.
For experiment [12], the system named is SNB-75 CNS.
Experiment [13] has as its system SNB-19 CNS.
The subject of experiment [14] is U251 CNS.
Experiment [15] has as its system PC-3 prostate.
For experiment [16], the system named is UACC-62 melanoma.
In experiment [17] the test system is SK-MEL-28 melanoma.
Experiment [18] deals with SK-MEL-2 melanoma.
For experiment [19], the system named is SK-MEL-5 melanoma.
Experiment [20] has as its system LOX IMVI melanoma.

Each structure is given as a SMILES string. About 83,000 compounds went through this panel and 20% of them were active in at least one assay; those are over-represented in the sample as a whole.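 A percent growth of 40 corresponds to 60% growth inhibition; 0 means no net growth; -100 means all cells died. Active threshold: below 10.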 A number with no mark means an inactive call. Active and inactive are the calls of the source.

Regarding `O=C(Nc1nc2ccc(O)cc2s1)c1cccc(C(F)(F)F)c1`, the growth in [1] was 18.7%; in [2], 81.6%; in [3], 90.7%; in [4] it was 103%; in [5], 59.4%; in experiment [6] it was 69.9%. In addition, the growth in [7] is 72.5%; in experiment [8], 70.1%; in experiment [9], 50.1%; in experiment [10] it was 47.1%; in [11], 102%; in experiment [12] it was 118%. The growth in experiment [13] was 95.4%; in experiment [14], 62.7%; in experiment [15], 58.2%; in [16], 45.6%; in experiment [17] it was 82.2%; in experiment [18] it was 57.2%.

With `COc1cc(/C=C/C(=O)c2cc(OC)c(OC)c(OC)c2)ccc1OCc1ccc(F)cc1`, the growth in [1] is 11.7%; in experiment [2] it was 67.6%; in [3] it was 46.8%; in experiment [4], 77.7%; in experiment [5], 58%; in experiment [6], 54.7%. Moreover, the growth is 9.22% (active) in experiment [7]; 79.8% in experiment [8]; 71% in experiment [9]; 16% in experiment [10]; 4.34% (active) in experiment [11]; 8.67% (active) in [12]. The growth in [13] was 49.8%; in [14], 33.8%; in experiment [15] it was 35%; in [19] it was 58.7%; in experiment [16] it was 43.9%; in experiment [18], 90%.

Turning to `CC1=C(C)C(=O)C(Nc2ccccc2)=C(Cl)C1=O`, the growth in [1] was 15.9%; in experiment [2], 108%; in experiment [3], 15.4%; in experiment [4], 96.8%; in experiment [5], 95.4%; in experiment [6], 102%. Moreover, the growth is 95.4% in [7]; 90.3% in [8]; 95.9% in experiment [9]; 94.2% in [10]; 99.1% in experiment [11]; 65.4% in experiment [12]. In addition, the growth in experiment [13] is 88.8%; in experiment [14], 84.3%; in experiment [15] it was 73.9%; in experiment [16], 90.3%; in experiment [17] it was 106%; in experiment [18], 85.5%.

As for `CCOC(=O)c1c(Nc2ccccc2)nn2c(N)c(C#N)c(-c3ccc(Cl)cc3)nc12`, the growth was 69.1% in experiment [1]; 85% in [2]; 69.9% in experiment [3]; 64.6% in experiment [4]; 61.1% in experiment [5]; 26.8% in experiment [6]. The growth in experiment [7] was 64.3%; in experiment [8], 95.8%; in [9], 81.2%; in experiment [10] it was 76%; in [11] it was 73.1%; in [12] it was -11.2% (active). In addition, the growth in [13] was 89.8%; in experiment [14], 44.6%; in experiment [15], 40.9%; in [16], 70%; in experiment [20], 49.3%; in experiment [17], 78.5%. In addition, the growth in experiment [18] was 87%.

Turning to `Cc1ccc2c(n1)C(=O)C(Cl)=C(Nc1cccc(C(C)C)c1)C2=O`, the growth in [1] was 3.49% (active); in experiment [2], 83.8%; in experiment [3], 45.8%; in experiment [4], 73.1%; in experiment [5] it was 80.9%; in [6] it was 70.1%. Also, the growth in [7] was 80.7%; in [8], 1.85% (active); in experiment [9], 44.7%; in [10], 32.4%; in [11], 97%; in experiment [12], 68.6%. The growth is 71.7% in experiment [13]; 60.3% in [14]; 57.9% in [15]; 87.1% in experiment [16]; 63.1% in [17]; 47.2% in [18].

`CSCCC(C(=O)O)N1C(=O)/C(=C/c2ccc(O)c(O)c2)SC1=S` (stereo not given): the growth in experiment [1] was 109%; in experiment [2], 101%; in [3], 97.1%; in experiment [4], 125%; in experiment [5], 97.6%; in experiment [6] it was 96.5%. Also, the growth in [7] was 95.7%; in [8], 104%; in [9], 101%; in experiment [10], 100%; in [11], 105%; in experiment [12], 93.6%. The growth was 97.9% in [13]; 93.4% in experiment [14]; 99.2% in experiment [15]; 93.7% in experiment [16]; 103% in experiment [20]; 99.5% in experiment [17]. Besides, the growth in experiment [18] was 133%.

With `COC(=O)c1ccc(NC(=S)N2CCc3ccc([N+](=O)[O-])cc3C2)cc1O`, the growth in [1] was 110%; in experiment [2] it was 95.4%; in [3] it was 94.5%; in [4], 110%; in experiment [5] it was 103%; in experiment [6], 102%. The growth in [7] is 103%; in [8], 109%; in experiment [9] it was 102%; in [10], 99.7%; in experiment [11], 109%; in experiment [12], 112%. Also, the growth in experiment [13] was 97.6%; in experiment [14], 111%; in experiment [15], 98.7%; in experiment [16], 99.2%; in [17] it was 106%; in [18], 122%.

As for `CCN(CC)c1ccc(C=O)c(OCc2cn(CC(=O)Nc3ccc(Cl)cc3)nn2)c1`, the growth in [1] was 51.7%; in [2], 91.5%; in experiment [3], 80.4%; in experiment [4] it was 34.1%; in experiment [5] it was 84.6%; in experiment [6], 65.8%. Also, the growth in [7] was 75%; in experiment [8], 108%; in experiment [9] it was 87.7%; in experiment [10], 61.4%; in experiment [11] it was 73.2%; in [12], 103%. The growth was 69% in [13]; 53.7% in experiment [14]; 56.2% in experiment [15]; 58% in experiment [16]; 58.8% in [20]; 92.7% in experiment [17]. Besides, the growth in experiment [18] was 89.7%.

Take `C#Cc1nc(C2=C(C)C(O)CC2)cs1` (stereo not given): the growth in [1] is 114%; in [2], 109%; in experiment [3], 112%; in experiment [4], 95.6%; in [5], 108%; in [6], 113%. Also, the growth was 108% in experiment [7]; 102% in experiment [8]; 101% in [9]; 98.9% in experiment [10]; 118% in experiment [11]; 96.1% in experiment [12]. The growth was 104% in experiment [13]; 104% in experiment [14]; 97.7% in experiment [15]; 101% in experiment [19]; 94.2% in [16]; 117% in experiment [18].
